This is a sample that favours compounds with a hit; in the whole collection about 8.2% have one here.
KB-V1 MDR tox: KB-V1 MDR subline cytotoxicity; KB-V1 MDR cells viability, CellTiter-Glo, 72 h; Potency, µM (top dose mostly 46.1 µM), usual class: cytotoxic; 400,000 compounds, 3.4% hits; AID 1347076; further: nearly all actives have a fitted effect of over 60% in size
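KB-V1 cells (P-gp-expressing MDR subline of KB-3-1) in phenol-red-free DMEM with 10% FBS were exposed to library compounds over a concentration series for 72 h at 37 degrees C. Viability read by CellTiter-Glo luminescence; concentration-effect curves fitted after normalization.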
MCF10A rereplic: inducers of DNA re-replication in MCF 10A breast cells | MCF 10A DNA re-replication, Hoechst nuclear intensity, 48 h | Potency, µM (doses to about 46.1 µM), hits mostly activators | 350,000 compounds, 2.9% hits | AID 624296; further: nearly all actives have a fitted effect of over 50% in size
ELG1 repair inh: ELG1-dependent DNA repair inhibition; HEK293T ELG1-luciferase reporter, luminescence, 16 h; DNA damage induced by 5-fluorouridine; Potency, µM (titrated, usually from 46.1 µM), most hits filed as inhibitors; 330,000 compounds, 2.3% hits; AID 504467; further: nearly all actives have a fitted effect of over 55% in size
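Cells (2,000 per well) received 5-fluorouridine plus test compound or DMSO and were incubated 16 hr at 37 °C, 5% CO2. Luciferase activity was read by luminescence 30 min after ONE-Glo addition; signal suppression marked inhibition of damage-induced ELG1 function.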
SW480 rereplic: DNA re-replication induction in SW480 cells; AID 624297; SW480 DNA re-replication, Hoechst DNA content imaging, 48 h; 340,000 compounds, 1.8% hits; Potency, µM (doses to about 46.1 µM), most hits filed as activators; further: nearly all actives have a fitted effect of over 55% in size
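Quantitative HTS format with DMSO vehicle controls; 48 hr drug incubation at 37 C, then 40 min Hoechst staining and scanning imager measurement at 405 nm excitation.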
KB-3-1 tox: kills parental KB-3-1 adenocarcinoma cells; KB-3-1 viability, CellTiter-Glo ATP luminescence, 72 h; Potency, µM (series often up to 46.1 µM), hits mostly cytotoxic; 400,000 compounds, 1.4% hits; AID 1347075; further: nearly all actives have a fitted effect of over 60% in size
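Using CellTiter-Glo luminescence, growth of non-resistant KB-3-1 adenocarcinoma cells is assessed 72 h after pin-tool compound addition at 37 °C. Normalized responses across the concentration series yield fitted curves.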
Hits are given with their value; i = inactive; ? = inconclusive; nt = not tested or not shown; [ ] = dose if it differs, or a comment. The call rests on the fitted dose curve; in most records, active means well fitted curve in the direction sought with a large enough effect; inconclusive means small, poorly fitted or top-dose-only effect, or another doubt; inactive means no such curve, though single readings can be large; an effect the other way counts as inactive or inconclusive.

SMILES	KB-V1 MDR tox	MCF10A rereplic	ELG1 repair inh	SW480 rereplic	KB-3-1 tox
N#Cc1c(NCCN)nc(-c2ccco2)c2c1CCCC2	?	11.6µM	?	18.4µM	?
CC1(OC(=O)C2CCCC2)C(=O)C=C2C=C(c3ccsc3)N(CCc3ccccn3)C=C2C1=O (stereo not drawn)	i	i	i	i	i
COCCNC(=O)c1cc2c(c(-c3cccc(C#Cc4ccc(OC)c(OC)c4)c3)n1)[C@@H](CCO)N(S(=O)C(C)(C)C)C2 (stereo partly drawn)	i	nt	nt	nt	i
CCOC(=O)c1cnc(SCc2nc(N)nc(Nc3ccc(F)cc3)n2)nc1N	?	3.7µM	?	?	?
COc1ccc2sc(N(CCCN(C)C)C(=O)c3ccc(S(=O)(=O)N4CCCC4)cc3)nc2c1	i	i	i	i	i
CCCN(CCC)S(=O)(=O)c1ccc(C(=O)Nc2nc3c(s2)CCc2ccccc2-3)cc1	i	i	?	i	9.2µM
O=C(C1CCC1)N1CCc2cc(S(=O)(=O)NCCc3ccccc3)ccc21	i	nt	nt	nt	i
COc1ccc2cc(/C=C/C(=O)N3CCN(CC(=O)N4CCCCCC4)CC3)ccc2c1	15µM	i	i	i	i
COc1ccc(-c2c(C(C)=O)c(C)nc3sc4c(c23)NC(c2ccccc2)NC4=O)cc1 (stereo not drawn)	i	?	i	i[9.22 µM]	i
CNc1cccc2c1C(=O)c1ccccc1C2=O	?	i	?	i	i
COc1ccc(Cl)cc1NC(=O)CSc1nc(=O)n(Cc2ccco2)c2c1CCC2	i	nt	nt	nt	i
CCOc1ccc(Nc2ccc(S(=O)(=O)N3CCN(C)CC3)cc2[N+](=O)[O-])cc1OCC	i	i	i	i	i
O=C(Cn1c(C(=O)N2CCN(C3CCCCC3)CC2)cc2sccc21)c1ccccc1	6.51µM	i	i	i	?
O=C(NCc1cccc(Cl)c1)c1ccc(CS(=O)Cc2ccc(Cl)cc2)o1 (stereo not drawn)	?	i	13µM	i	i
Cc1ccc(NC(=S)NCCSc2ccc(Cl)cc2)c(C)c1	i	23µM	i	?	i
COC(=O)Cc1c(C)c2ccc(OCC(=O)N(C)C3CCS(=O)(=O)C3)cc2oc1=O (stereo not drawn)	?	i	i	i	i
CC(C)NCC(O)COC1CCC(C(C)(C)C)CC1 (stereo not drawn)	?	i	i	?	23µM
COc1ccccc1NC(=O)c1nnn(Cc2ccccc2)c1NC(C)=O	i	i	i	i	i
O=C(c1ccc(Cl)cc1)c1cc([N+](=O)[O-])ccc1N1CCOCC1	1.8µM	?	i	0.65µM	?
CCOc1ccc(S(=O)(=O)Nc2ccc(Cl)cn2)c(C)c1C	23µM	i	i	i	?
O=C(NNc1c2ccccc2nc2ccccc12)c1ccccc1O	21µM	i	?	i	i
Cc1nn2c(N3CCN(C)CC3)c3c(nc2c1-c1ccccc1)CCCC3	i	?	i	i	i
C(=C\c1ccccc1)/CN1CCN(c2ncnc3c2oc2ccccc23)CC1	3.7µM	i	?	i	?
CCc1c(C)c2ccc(OCC(=O)N(C)C)c(C)c2oc1=O	10.3µM	i	?	i	i
Cc1nc(N2N=C(c3ccc(Cl)cc3)CC2c2ccco2)sc1C(=O)N(C)C (stereo not drawn)	?	23µM	?	18µM	i
SMILES	KB-V1 MDR tox	MCF10A rereplic	ELG1 repair inh	SW480 rereplic	KB-3-1 tox
COc1ccc(NC(=O)CSc2nnc(-c3ccccn3)n2N)cc1Cl	16µM	i	i	i	i
COc1ccc(OC)c(CN2CCN(S(=O)(=O)c3ccccc3)CC2)c1	i	i	nt	i	i
CCCCCSc1ncnc2c1sc1nc(N3CCOCC3)c3c(c12)CCCC3	i	nt	nt	nt	i
Cc1ccc(OCc2nc3ccccc3n2C(C(=O)NC(C)(C)C)c2ccncc2)cc1 (stereo not drawn)	?	nt	nt	nt	i
CC(C)(C)OC(=O)N1CCC(NC(=O)c2nc[nH]c2C(=O)N2CCc3ccccc3C2)CC1	i	i	i	i	i
COc1ccccc1NC(=O)Nc1nnc(C(C)C)s1	i	i	?	i	i
OC(Cc1ccccc1)c1ncc(-c2ccc(Cl)cc2)[nH]1 (stereo not drawn)	12µM	nt	nt	nt	?
Cc1cc(C)cc(C(=O)n2nc(C)c(S(=O)(=O)N3CCOCC3)c2C)c1	i	nt	nt	nt	i
COc1ccc(Nc2nc3cc(Cl)c(Cl)cc3n3cnnc23)cc1Cl	i	nt	nt	nt	i
CN(C)c1ccc(/C=C/c2c[n+](C)cc3ccccc23)cc1	i	nt	nt	nt	0.46µM
CN(CCC#N)C(=O)COC(=O)c1c2c(nc3ccccc13)/C(=C\c1ccco1)CC2	i	?	nt	4.1µM	i
CN(C(=O)Cn1nc(C(=O)O)c2ccccc2c1=O)C1CCCCC1	i	i	i	i	i
COc1cccc(OC)c1C(=O)Oc1ccc2c(c1)O/C(=C\c1ccncc1)C2=O	?	?	23.1µM	?	?
Clc1ccc(-n2nnnc2-c2ccccc2)cc1	i	i	i	i	i
COc1cc(/C=N/N2C(=O)C3C4c5ccccc5C(c5ccccc54)C3C2=O)ccc1O (stereo not drawn)	10µM	i	?	i	i
CC(C)(C)c1ccc(C(=O)NCc2nnc(SCC(=O)NC3CCCCC3)o2)cc1	nt	i	i	i	nt
Cc1c(C(=O)NCc2cccc(C(F)(F)F)c2)sc(=O)n1Cc1ccc(F)cc1	?	nt	nt	nt	i
C[n+]1c(-c2ccccc2)cc2c(=Cc3ccc([N+](=O)[O-])cc3)c3ccccc3n21	?	i	nt	i	?
O=C(COc1ccc(S(=O)(=O)N2CCOCC2)cc1Cl)NCc1ccc2c(c1)OCO2	?	nt	nt	nt	i
COc1ccccc1/C=N/NC(=O)c1cccc2ccccc12	i	i	i	?	i
Cc1ccc(Nc2nc(N)nc(N)c2N=O)cc1Cl	i	nt	nt	nt	nt
COc1cc(C(=O)Nc2cccc3c2CCCC3)cc(OC)c1OC	i	i	i	i	i
CC1CCCCN1CCNC(=O)c1ccc2c(=O)n(Cc3ccc(Cl)cc3)c(=S)[nH]c2c1 (stereo not drawn)	i	7.3µM	?	?	i
CCCOC(=O)c1ccc(Oc2cn[nH]c2-c2ccc(OCC(=O)NN)cc2O)cc1	i	i	18µM	i	i
COc1cccc(-c2cnc3c(NC=O)cc(-c4cc(C)c(O)c(C)c4)cn23)c1	?	nt	nt	nt	6.51µM
SMILES	KB-V1 MDR tox	MCF10A rereplic	ELG1 repair inh	SW480 rereplic	KB-3-1 tox
COc1cccc(-c2cc(C(=O)Nc3ccc(N(C)C(C)=O)cc3)c3cc(Br)ccc3n2)c1	?	?	nt	i	i
COc1ccc(C2/C=C\CN(C(=O)c3ccc(C)cc3)[C@H](Cc3ccccc3)C(=O)N2Cc2ccc(F)cc2)cc1 (stereo partly drawn)	?	?	?	i	12µM
O=C(NCC(c1ccc(F)cc1)N1CCOCC1)c1nn(-c2ccccc2)c(=O)c2ccccc12 (stereo not drawn)	?	?	?	i	i
COc1cc(NC(=O)c2cc(-c3ccc(Cl)c(Cl)c3)on2)cc(OC)c1OC	i	nt	nt	nt	i
Clc1nnc(N/N=C/c2ccccc2)c2ccccc12	?	18.4µM	?	?	?
Cc1ccc(C(=O)N(CC(=O)NC2CCCC2)Cc2cccs2)s1	5.8µM	i	i	i	i

Screening data: PubChem BioAssay, National Center for Advancing Translational Sciences (NCATS)
